# High-throughput results as filed in PubChem.
# This is a sample that favours compounds with a hit; in the whole collection about 21% have one here.
# Pf growth 48h: P. falciparum growth inhibition at 48 hours (one generation); AID 504832; P. falciparum luciferase growth in erythrocytes, 48 h; Potency, µM (titrated, usually from 28.7 µM), without a hit: at the top dose activity change, negative = inhibition, actives largely listed as inhibitors; actives 5.9% (n = 310,000); also: potency is read from the fitted curve at half-maximal effect; % is scaled to controls: 0 for no effect and ±100 for the full control effect
#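 Luminescence readout; reporter = integrated firefly luciferase in P. falciparum. RBC culture at 2% hematocrit, 0.1% parasitemia final, 37 C/5% CO2; decreased signal taken as growth inhibition.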
# NS1 inh: influenza NS1 inhibition; Potency, µM (titrated, usually from 46.1 µM), for the others: at the highest dose activity, positive = more growth; actives 0.4% (n = 270,000); calls by dose curve; also: potency is read from the fitted curve at half-maximal effect; actives are rising curves; nearly all actives have a fitted effect of over 50% in size
#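 A cell-based growth assay was used: compounds that relieve NS1-induced slow growth of budding yeast raise OD600. Assay medium was yeast nitrogen base with ammonium sulphate and -URA supplement, pH 6.0, with 2% galactose.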
# Sm TGR inh: S. mansoni TGR enzyme inhibition; AID 485364; actives 3% (n = 360,000); Q962Y6; Potency, µM (top dose mostly 114 µM), for inactives: top-dose activity change, negative = inhibition, most hits filed as inhibitors; purified TGR, DTNB reduction, TNB absorbance 405 nm; also: potency is read from the fitted curve at half-maximal effect; % is scaled to controls: 0 for no effect and ±100 for the full control effect; nearly all actives have a fitted effect of over 60% in size
#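 TGR 20 nM + NADPH 100 uM (dispensed conc.), cpd preinc 15 min RT; start with NADPH (500 uM addition) then DTNB (15 mM addition). Kinetic TNB absorbance, 405 nm filter. Four-parameter Hill fit across titration.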
# Shiga inhibitor: inhibitors of Shiga toxin in Vero cells | Vero cells, Shiga toxin protein synthesis inhibition reporter | inhibition, % at 38.7 µM | actives 9.2% (n = 290,000) | AID 2315; in the data active = inhibition mostly above about 28%, no sharp cut-off; inactive = mostly below about 43%; also: 0% is about no effect
# Pf growth 96h: P. falciparum growth inhibition at 96 hours | AID 504834 | Potency, µM (series often up to 28.7 µM), without a hit: at the highest dose activity change, negative = inhibition, usual class: inhibitors | P. falciparum luciferase reporter growth, 96 h | actives 6.9% (n = 320,000); also: potency is read from the fitted curve at half-maximal effect; % is scaled to controls: 0 for no effect and ±100 for the full control effect
#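 Plates of compound plus infected erythrocytes (2% hematocrit, 0.05% parasitemia final) incubate 96 hours, 37 C, 5% CO2. Detection reagent added; reduced luminescence from the parasites' luciferase reporter flags inhibition.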
# CHX counter: counter-screen for Shiga toxin inhibitors: cycloheximide protein synthesis inhibition. cell reporter, cycloheximide protein synthesis inhibition counterscreen. max response, %. actives 12% (n = 300,000); in the data active = max response mostly above about 13%, no sharp cut-off; inactive = mostly below about 14%; also: read at 38.3 µM for the half of the compounds with a filed dose; 0% is about no effect
# Numbers without * were called inactive; ? = inconclusive; nt = no result given; [ ] = remark or other dose. Unless noted, calls follow the shape of the dose curve; as a rule, active = well fitted curve in the direction sought with a large enough effect; inconclusive = small, poorly fitted or top-dose-only effect, or another doubt; inactive = no such curve, though single readings can be large; an effect the other way counts as inactive or inconclusive.
SMILES,Pf growth 48h,NS1 inh,Sm TGR inh,Shiga inhibitor,Pf growth 96h,CHX counter
Cc1nn(C)cc1S(=O)(=O)NC1CCCC1,-2.1%,-1.1%,-6.4%,4.4,-22.7%,7.8
O=C(C[n+]1cc(Br)cc(Br)c1)c1cccc([N+](=O)[O-])c1,?,?,10µM*,-4.9,?,3.6
O=C(COc1cc(O)c2c(=O)cc(-c3ccccc3)oc2c1)c1ccccc1,39.9%,16.1%,5.1%,-26.2,23.3%,-1.6
O=C(O)CC1(CC(=O)Nc2ccc(C(F)(F)F)cc2)CCCC1,?,5.7%,-7.9%,-3.8,34.8%,-2.9
CCCCN(CC)C(=S)Nc1ccc2nc(N3CCN(C)CC3)cc(C)c2c1,?,-7.6%,2.8%,28.4,8.9%,27.7*
CCCCN(C(=O)C1CCCC1)C1CCS(=O)(=O)C1 (stereo unspecified),22.2%,nt,-1.0%,nt,26.4%,nt
CCOC(=O)c1[nH]c2ccccc2c1NC(=O)c1ccc(S(=O)(=O)N2CCCC2)cc1,?,-10.2%,-7.6%,2.5,11.7µM*,-4.6
CCCCN(C)CCNC(=O)CCNC(=O)Cn1ccc2ccccc2c1=O,4.8%,-1.2%,3.5%,-3.4,8.2%,-2.6
COc1cc(/C=N/NC(N)=O)ccc1OC(=O)c1ccco1,-6.5%,nt,-5.8%,-15.4,10.1%,0.4
Nc1[nH][nH]c(=O)c1N=Nc1cccc(Cl)c1,42.8%,-1.4%,-0.3%,-1.0,44.3%,13.2
CCN(c1ccccc1)S(=O)(=O)c1ccc(Cl)c(NC(=O)COC(=O)c2cc(O)c3ccccc3c2O)c1,13.1µM*,-40.1%,3.55µM*,36.1*,11.7µM*,11.8*
CN(C)c1ccc(-c2noc(C3CC(=O)N(c4ccc5c(c4)OCCO5)C3)n2)cc1 (stereo unspecified),nt,nt,-3.3%,nt,nt,nt
Cn1c(SCCCC(=O)c2ccc(F)cc2)nnc1-c1ccncc1,?,-12.0%,8.0%,-6.4,10.4µM*,8.6
O=C(Cn1nnc(-c2ccc(Cl)cc2)n1)NC1CCS(=O)(=O)C1 (stereo unspecified),2.2%,nt,3.0%,nt,-5.4%,nt
CCOC(=O)[C@H]1[C@H]2COc3cc(OC)ccc3[C@@H]2N2C(=O)c3ccc(C)cc3NC(=O)[C@@]12C,?,nt,3.6%,nt,?,nt
Cc1cc(C)c(S(C)(=O)=O)c(N(C)N)n1,236.9%,nt,8.0%,-1.4,17.6%,5.7
COc1ccc2cc3cc(C(=O)NCC4CCCO4)oc3nc2c1 (stereo unspecified),?,-12.2%,1.3%,45.8*,2.8%,19.1
Cn1c(=O)[nH]c(=O)c2c1nc(CN1CCN(c3ccc(F)cc3)CC1)n2CCCc1ccccc1,-15.0%,-9.7%,-1.7%,-3.4,-7.5%,1.9
CC(C)N(Cc1nc2ccccc2c(=O)[nH]1)C(=O)c1ccc(NC(=O)CSc2nnnn2C)cc1,?,nt,-1.2%,nt,13.1µM*,nt
COc1cc(C(=O)N/N=C(\c2ccccc2)c2ccccn2)cc(OC)c1OC,0.928µM*,4.2%,-0.6%,-13.4,9.28µM*,-8.4
COc1ccccc1N1CCN(C(=O)c2ccc(COc3cccc4c3OC(C)(C)C4)cc2)CC1,10.4µM*,nt,-6.8%,nt,?,nt
CNc1sc(C(=O)c2ccc(F)cc2)c(N)c1-c1nc2ccccc2s1,nt,-45.8%,39.8µM*,38.1,-93.9%,28.6*
Cc1ccc2c(c1)N(CC(=O)Nc1ccccc1C(F)(F)F)C(=O)c1cccnc1O2,nt,nt,-0.9%,nt,nt,nt
COc1ccc(C(=O)NC2CCc3ccccc32)cc1OC1CCN(C(C)=O)CC1 (stereo unspecified),?,10.3%,-3.0%,-18.0,13.1µM*,-2.6
COc1ccc(C(=O)NCc2ccc3c(c2)CCN3C(=O)c2cccc(C)c2)cc1OC,nt,nt,-4.5%,nt,nt,nt
SMILES,Pf growth 48h,NS1 inh,Sm TGR inh,Shiga inhibitor,Pf growth 96h,CHX counter
O=C1c2ccccc2C(=O)C1(CO)c1ccccc1,160.0%,nt,9.7%,105.5*,-11.0%,33.7*
CC(C)(C)OC(=O)N1CCC(c2c(C(=O)NCC3CCN(C4CCCC4)C3)cnn2-c2ccccc2)CC1 (stereo unspecified),3.7µM*,16.6%,-6.9%,0.9,7.8%,-3.6
O=C(CSc1ccc(Cl)cc1)NCc1ccco1,76.7%,-3.3%,-13.9%,33.7,?,31.7*
Cc1cc(C)c2nc(/N=C(\N)NC(=O)c3ccccc3)nc(C)c2c1,?,2.5%,2.6%,-10.7,?,-3.2
Cc1c(/C=N/NC(=O)c2cccs2)c2ccccc2n1Cc1ccccc1Cl,?,0.5%,8.8%,30.3*,?,22.8*
CCOC(=O)C1(CCOC)CCN(Cc2nc(C(C)C)cs2)CC1,-2.9%,2.8%,-33.1%,68.3*,95.1%,29.5*
O=C(COc1ccccc1-c1ccccc1)N/N=C/c1ccc2ccccc2c1,-2.2%,1.3%,0.9%,-1.5,2.33µM*,-1.4
CCOc1ccccc1NC(=O)Cn1c(=O)n(CCC(C)C)c(=O)c2cccnc21,nt,nt,-2.7%,nt,nt,nt
CCCCOc1ccc(C(=O)NCCCC(=O)N2CCCCC2)cc1,?,-6.7%,32.1%,13.3,-5.5%,-2.1
CCOc1ccc(-c2cn3nc(CC(C)C)sc3n2)cc1,nt,nt,-3.0%,nt,nt,nt
CSc1ccc(CCNC(=O)Cn2ncc3c([nH]c4ccccc43)c2=O)cc1,0.0%,3.5%,70.4%,-7.8,9.1%,10.2
CC1CC(C)CN(S(=O)(=O)c2cccc3cccnc23)C1 (stereo unspecified),nt,-62.3%,8.7%,6.7,?,1.0
Fc1ccccc1COc1ccc(Br)cc1CNCc1ccncc1,nt,-135.9%,-0.5%,-6.9,11.7µM*,-6.2
Cn1c(=O)[nH]c(=O)c2c1nc(N1CCCCC1)n2C/C=N/Nc1ccc(C(=O)O)cc1,?,0.9%,-25.4%,45.8,47.0%,62.0*
Cn1c2ccccc2c2nn(-c3ccccc3)c(=O)cc21,1.4%,-5.1%,-3.0%,-21.4,10.4µM*,-2.1
CCCC(=O)N1CCN(c2nc3ccccc3s2)CC1,21.1%,-12.6%,6.4%,42.1*,268.3%,41.7*
COc1ccc(OC)c(CNS(=O)(=O)c2ccc(-c3cc(C(F)(F)F)on3)s2)c1,nt,nt,9.0%,nt,nt,nt
CCc1ccc(C(=O)NNc2cc(Cl)cc(Cl)c2)cc1,?,-39.6%,4.4%,9.2,-19.0%,9.7
CCOc1ccc(-c2noc(CCCC(=O)NCC3CCCO3)n2)cc1OC (stereo unspecified),?,-0.2%,-6.4%,-6.3,49.2%,-2.6
O=C1OC(CO)C(O)C(O)C1O (stereo unspecified),1.0%,nt,nt,nt,0.8%,nt
COc1ccccc1C(=O)Nc1ccc2c(c1)nc(CCNC(C)=O)n2C,152.1%,6.7%,10.3%,26.1,?,16.8*
